Only some compounds are listed: those with a hit (about 28% of all), similar ones and a draw of the others.
CD11b adhes enh: CD11b/CD18-fibrinogen binding enhancement; K562 CD11b/CD18 adhesion to fibrinogen, ATPlite luminescence; activation, % at 10 µM; hit rate 0.07% among 93,000; AID 1499;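 active = 10 µM primary screen giving 50% or more activity, confirmed by 40% or more on retest at that dose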
CYP2C19 act: cytochrome P450 2C19 (human) activation; P33261; recombinant CYP2C19, luciferin-H EGE luminescence; active compounds read high; 0 = fully inhibited enzyme, 1 = untreated enzyme; activation factor at 5 µM; 96,000 tested, under 10 active; AID 1025;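 active = activation factor of at least 2 at 5 µM in the primary screen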;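 note: 0 = wells with 2.5 mM tranylcypromine and 1 = vehicle-only wells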
CYP2C9 activ: CYP2C9 (human) activation; P11712; recombinant CYP2C9, luciferin-H conversion, luminescence; active compounds read high; factor 1 = untreated enzyme, 0 = blocked; activation factor at 5 µM; hit rate 1.4% among 96,000;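 active = activation factor of 2 or more for CYP2C9 at a 5 µM dose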;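 note: 0 = sulfaphenazole-blocked wells and 1 = vehicle-only wells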
Target sequence (P11712 whole entry, looked up): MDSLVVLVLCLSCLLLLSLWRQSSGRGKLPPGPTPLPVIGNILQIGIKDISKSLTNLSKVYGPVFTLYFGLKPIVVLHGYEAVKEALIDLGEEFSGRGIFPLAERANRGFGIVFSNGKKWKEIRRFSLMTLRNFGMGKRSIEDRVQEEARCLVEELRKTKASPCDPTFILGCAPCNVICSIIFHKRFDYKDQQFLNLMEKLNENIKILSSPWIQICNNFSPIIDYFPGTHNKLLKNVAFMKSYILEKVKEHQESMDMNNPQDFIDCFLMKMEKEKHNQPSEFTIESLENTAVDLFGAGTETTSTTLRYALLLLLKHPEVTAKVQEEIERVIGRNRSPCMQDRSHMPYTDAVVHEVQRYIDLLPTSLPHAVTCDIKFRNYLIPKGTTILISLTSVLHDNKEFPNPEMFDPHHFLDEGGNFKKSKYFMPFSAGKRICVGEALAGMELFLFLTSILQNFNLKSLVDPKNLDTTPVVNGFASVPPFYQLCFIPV
CYP2C19 inhib: human CYP2C19 inhibition; P33261; CYP2C19 Supersomes, luciferin-H EGE luminescence, 30 min; inhibition, % at 5 µM; hit rate 21% among 96,000; AID 778;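 active = CYP2C19 inhibition above a set limit at 5 µM in the primary screen, cut at about 50% in these data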;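 note: plate controls were negative control wells for no effect and 2.5 mM tranylcypromine positive control for full effect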
CD11b adhes inh: inhibitors of human CD11b/CD18 binding to fibrinogen; P05107+P11215; K562 CD11b/CD18 adhesion to fibrinogen, ATPlite luminescence; Mn2+ added to activate the integrin; inhibition, % at 10 µM; hit rate 0.54% among 93,000; AID 1497;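 active = primary inhibition of 50% or more at 10 µM, then 40% or more on retest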
CYP2C9 inh: blocks human cytochrome P450 2C9; hit rate 20% among 96,000; inhibition, % at 5 µM; CYP2C9 Supersomes, luciferin-H conversion, luminescence;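 active = blocking of liver enzyme CYP2C9 beyond about 50% at 5 µM, limit read from the data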
The depositor's hits bear a star; . = not tested or not shown.

SMILES | CD11b adhes enh | CYP2C19 act | CYP2C9 activ | CYP2C19 inhib | CD11b adhes inh | CYP2C9 inh
CCN(CC)C(=O)CSc1nc2sc3c(c2c(=O)n1-c1ccc(C)cc1)CC(C)(C)SC3 | -3.4 | 0.5 | 0 | 51.7* | 1.4 | 95.8*
Cc1ccc(C(=O)NCc2nnc(SCC(=O)Nc3sc4c(c3C#N)CCCC4)n2C)cc1 | -10.6 | 0.9 | 0.8 | 6.0 | 11.3 | 20.1
Cc1ccc(CNC(=O)Cc2csc(Nc3nc(=S)[nH]c4ccccc34)n2)cc1 | . | 0.4 | 0.2 | 64.9* | . | 82.2*
CC1CN(c2oc(-c3cccs3)nc2C#N)CC(C)O1 (stereo unspecified) | . | 0.7 | 0.8 | 33.9 | . | 20.1
CCOC(=O)c1cnc2ccccc2c1Nc1ccc2c(c1)OCCO2 | 8.6 | . | . | . | 11.1 | .
O=C(Cn1c(=O)n(CCCCC(=O)NC2CCCC2)c(=O)c2ccccc21)NCCC1=CCCCC1 | . | 0.9 | 0.9 | 6.4 | . | 5.7
Nc1nnc(CCC2CCCCC2)s1 | 4.6 | 0.3 | 1.1 | 73.3* | 0.6 | -12.5
CCOc1ccc(C(=O)Nc2ccc(NC(=O)c3cccs3)cc2)cc1[N+](=O)[O-] | 31.5 | . | . | . | -11.0 | .
COC(=O)Cn1c(CCS(=O)(=O)c2ccc(Cl)cc2)nc2ccccc21 | -2.6 | 0.8 | 0.9 | 24.8 | -5.9 | 9.8
O=C(Nc1cc(C(F)(F)F)ccc1N1CCCC1)c1cccnc1 | -0.9 | 0.6 | 0.6 | 43.3 | -4.5 | 43.0
CC1=CC(C)(C)N(C(=O)CSc2nnc(N)s2)c2cc(C)c(C)cc21 | . | 0.2 | 0.3 | 76.7* | . | 69.9*
COCCn1c(=S)[nH]c2cc(C(=O)N3CCN(c4ccc(F)cc4)CC3)ccc2c1=O | 2.0 | 1 | 0.9 | 0.2 | 0.7 | 11.7
Cc1nnc(-c2cnn(-c3ccccc3)c2N)n1Cc1ccc(F)cc1 | . | 0.6 | 0.8 | 43.5 | . | 19.6
Cc1cccc(NC(=O)Cn2c(=O)n(CCC(=O)NC3CCCC3)c(=O)c3ccccc32)c1 | -4.8 | 0.8 | 0.8 | 17.3 | -12.6 | 17.5
CCN(CC(=O)NC)S(=O)(=O)c1ccc(Br)cc1 | -2.4 | 0.5 | 1.3 | 52.3* | 0.2 | -26.5
O=C(O)COc1cccc(NC(=O)c2ccccc2)c1 | 0.1 | 1.2 | 1.2 | -18.9 | 0.1 | -17.5
COc1ccc(/C(O)=C2/C(=O)C(=O)N(CCCN(C)C)C2c2ccc(C)o2)cc1Cl (stereo unspecified) | 0.5 | 1 | 0.7 | 2.4 | -2.6 | 32.9
CC1(C)CC(=O)C2=C(C1)OC(N)=C(C#N)C2c1ccc(OC(=O)N2CCOCC2)cc1 (stereo unspecified) | -1.6 | 0.7 | 0.4 | 31.7 | -1.1 | 59.8*
O=c1oc2cc(O)ccc2c2ccccc12 | -4.9 | 0.8 | 2.2* | 21.8 | -5.2 | -121.9
C=CCN1CC(c2nc3ccccc3n2Cc2cccc3ccccc23)CC1=O (stereo unspecified) | . | 0.7 | 0.4 | 34.9 | . | 59.6*
Cc1ccc(-c2nnn(CC(=O)N3CCN(c4ccccc4)CC3)n2)o1 | -1.9 | 0.8 | 0.9 | 19.6 | -17.8 | 13.9
Cn1nc(-c2ccc(Cl)cc2)c2cc(C(=O)N3CCN(c4ccccc4)CC3)sc21 | 1.1 | 0.6 | 0.2 | 38.4 | 2.7 | 84.3*
COc1ccccc1N1CCN(C(=O)C(NS(=O)(=O)c2cccs2)c2ccccc2)CC1 (stereo unspecified) | . | 0.4 | 0.6 | 62.1* | . | 44.2
Cc1ccc(-n2nnnc2SCc2nnc(-c3ccccc3Br)o2)c(C)c1 | 1.3 | 0.3 | 0.4 | 66.1* | 45.0 | 56.1*
Cc1cc(OCc2cc3c(cc2Cl)OCO3)c2c(C)cc(=O)oc2c1 | 23.7 | . | . | . | -2.5 | .
SMILES | CD11b adhes enh | CYP2C19 act | CYP2C9 activ | CYP2C19 inhib | CD11b adhes inh | CYP2C9 inh
O=C(O)C(Cc1ccccc1)N1C(=O)/C(=C/c2cccc3ccccc23)SC1=S (stereo unspecified) | -4.6 | 0.9 | 0.3 | 11.5 | 91.4* | 71.8*
COc1ccc(NC(=O)C2C(=O)N(C)C3(C)CC2c2ccccc2O3)cc1 (stereo unspecified) | -2.4 | 1 | 0.9 | 2.2 | -4.0 | 14.4
COc1ccc(-n2nc3c(c2NC(=O)C24CC5CC(CC(C5)C2)C4)CS(=O)C3)cc1 (stereo unspecified) | -5.7 | 1.1 | 2.4* | -14.9 | 3.1 | -144.3
COc1cc(C2CC(=O)c3cnc(N4CCN(Cc5ccccc5)CC4)nc3C2)cc(OC)c1OC (stereo unspecified) | 4.0 | 0.2 | 0 | 83.7* | 5.6 | 96.7*
O=C(NCc1ccco1)c1cccc(Nc2nc3ccc(Br)cc3[nH]2)c1 | 0.2 | 0.7 | 0.1 | 34.4 | 43.5 | 90.7*
CC(C)OCCCNS(=O)(=O)c1ccc2c(c1)OCCO2 | 0.5 | 0.2 | 2.2* | 77.2* | -31.6 | -124.4
N#Cc1c(C(F)(F)F)cc(-c2ccccc2)[nH]c1=O | . | 1.1 | 0.4 | -9.8 | . | 57.8*
CN(CCOc1ccc(-c2ccn(S(=O)(=O)c3c(Cl)cccc3Cl)n2)cc1)c1ccccn1 | 3.6 | 0.8 | 0.7 | 22.6 | -9.5 | 27.6
Cc1ccc(NC(=O)CCn2cccc2)cc1F | -3.8 | 0 | 0.4 | 95.8* | -31.0 | 61.3*
COc1ccccc1N1CCN(C(=O)Cn2nc(C(F)(F)F)c3c2CCC3)CC1 | -1.5 | 0.5 | 1.9 | 48.2 | -4.1 | -93.8
Cc1csc(NC(=O)CSc2nnc3ncccn23)n1 | -2.6 | 0.8 | 0.9 | 15.3 | 9.7 | 5.4
Cc1n[nH]c(=S)n1/N=C/c1ccc(-c2ccccc2[N+](=O)[O-])o1 | -0.1 | 0.9 | 0.9 | 11.5 | -5.7 | 8.2
Cn1nc(C(F)(F)F)c(C(=O)Nc2ccc(F)cc2F)c1Sc1cccc(C(F)(F)F)c1 | . | 0.1 | 0.4 | 87.4* | . | 60.1*
O=C1N=C(N2CCC(Cc3ccccc3)CC2)S/C1=C/c1cn[nH]c1-c1ccccc1 | . | 0.5 | 0.4 | 47.7 | . | 59.5*
Cc1cc(OCCn2cc(/C(N)=N/O)c3ccccc32)ccc1Cl | . | 0.6 | 0.7 | 37.6 | . | 28.9
O=C(CSc1n[nH]c(-c2ccccc2)n1)c1ccc(O)c(O)c1 | -7.1 | 0.4 | 0.4 | 64.0* | 2.8 | 55.7*
COc1ccccc1N1CCN(C(=O)c2cccc3c(=O)c(C)c(-c4ccccc4)oc23)CC1 | -1.2 | . | . | . | 2.5 | .
COc1ccc2cc(CN(CC3COCCO3)S(=O)(=O)c3c(C)cc(C)cc3C)c(=O)[nH]c2c1 (stereo unspecified) | 1.0 | 0.8 | 0.8 | 21.3 | -9.4 | 20.0
COc1ccc(Cl)cc1NC(=O)CSc1nnc(CN2CCOCC2)n1-c1ccc(Cl)cc1 | 0.7 | 1 | 1 | 1.5 | 6.6 | -4.1
COC(=O)C1CCN(C(=O)c2ccccc2Oc2ccccc2)CC1 | 5.0 | 0.2 | 0.4 | 78.7* | 0.6 | 55.2*
CCOC(=O)Cc1csc(NS(=O)(=O)Cc2ccccc2)n1 | -0.5 | 1 | 0.2 | 1.1 | 15.4 | 76.9*
N#Cc1c(N)c(C(=O)c2ccccc2)n2c1CCCC2 | -0.6 | 0.3 | 1.1 | 65.8* | -15.5 | -5.8
CCn1c2ccccc2c2cc(NC(=O)N3CCOCC3)ccc21 | -2.7 | 0.5 | 1.4 | 51.7* | 13.9 | -43.1
CS(=O)(=O)N(CC(=O)NCc1ccco1)Cc1ccc(Cl)cc1 | 0.6 | 0.4 | 0.7 | 58.1* | -0.1 | 34.0
